Over roughly 33,000 sequences, “e-score” has its median near -0.037; the highest 2% begin near 0.34. This excerpt belongs to a sample that is enriched for the highest values.

This assay has as its target T1, GST-Rok (full length) (Bacillus subtilis subsp. subtilis str. …, UniProt O34857 1-191).
T1 sequence: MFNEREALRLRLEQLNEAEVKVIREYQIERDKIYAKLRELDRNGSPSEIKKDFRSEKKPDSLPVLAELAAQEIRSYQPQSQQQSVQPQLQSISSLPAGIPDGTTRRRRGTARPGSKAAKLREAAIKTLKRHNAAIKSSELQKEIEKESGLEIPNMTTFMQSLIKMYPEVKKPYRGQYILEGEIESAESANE
Kind of assay: protein binding microarray; Rok is a gene silencer of Bacillus subtilis; high values mean tight binding. The conditions noted are these: protein: recombinant; tags: GST (pTH5325, pDEST15-Magic modified); dsDNA, one strand shown. The method in brief:
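Each has a 25-mer constant primer and a 35-mer variable part from a de Bruijn sequence of order 10, covering every non-palindromic 8-mer at least 32 times (palindromic 16). Preference for each 8-mer is given as a rank-based, unitless enrichment score (E-score). Its range runs from 0.5 (most favored) to −0.5 (most disfavored).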
As for AGGTCTGG, the binding signal was -0.0443 E-score. In the case of AGCTAGTA it was 0.373 E-score. As for TACTTCGA, the figure is 0.332 E-score. As for GTTAGAAC, the figure is 0.0808 E-score; as for TCCGGTAA, 0.0305 E-score. On to TGTCCAAA, for which the binding signal was 0.0695 E-score. As for TGATGCAA, the figure is -0.0283 E-score. TGGTATAA: the binding signal stood at 0.349 E-score. For the sequence AGACAACG, the binding signal was -0.0674 E-score. In the case of CAGTTGAG it was -0.000936 E-score. In the case of GATAGCAA it was 0.189 E-score; in that of CTATACTA, 0.288 E-score; in that of ACTATATG, 0.267 E-score.

Consider GGTTACTA, for which the binding signal was 0.163 E-score. For AGAAAGTC, the binding signal is 0.121 E-score.

In the case of ATTTTCTA, the binding signal amounted to 0.397 E-score. As for AAATATGT, the figure is 0.338 E-score; as for ATATAAAG, 0.17 E-score; as for GAGTACGA, 0.0148 E-score.

Take CTTCCTTA: the binding signal was -0.172 E-score. In the case of CGGAGCCG it was -0.191 E-score; in that of CACTAAAA, 0.293 E-score; in that of TAAAATTA, 0.199 E-score. For the sequence ATAGAGAT, the binding signal came out at 0.0483 E-score. For TGATAAAA, the binding signal is 0.27 E-score. In the case of AACCACCT it was -0.126 E-score; in that of GGCTAAGA, 0.000408 E-score. As for ATATAGTC, the figure is 0.25 E-score; as for GAGTTGAA, 0.00685 E-score. For the sequence AAAATACC, the binding signal worked out at 0.373 E-score. In the case of CGTCGCAA it was -0.166 E-score. In the case of ATAGGAAG it was 0.0173 E-score; in that of AACTAAAG, -0.0498 E-score; in that of AGGAAGAA, -0.0233 E-score. In the case of CGATAGAC it was 0.0161 E-score; in that of CATACTAC, 0.376 E-score. With AAATAATA, the binding signal is 0.312 E-score. ATTATACA: the binding signal was 0.363 E-score. With CCGGCTGA, the binding signal is -0.0957 E-score. With AATAGTAG, the binding signal turned out to be 0.469 E-score. As for AATAACCT, the figure is 0.0317 E-score; as for GATTTGTA, 0.249 E-score; as for GAAACCGA, -0.119 E-score. For the sequence CAGTGGAA, the binding signal was 0.0127 E-score. Turning to AGAGGTGA, the binding signal turned out to be -0.164 E-score.

Turning to ACTATCTC, the binding signal worked out at 0.128 E-score. As for TCGCACAA, the figure is 0.0863 E-score. In the case of CTTAACTA it was 0.313 E-score; in that of ATAGGTAG, 0.41 E-score; in that of CTATATCA, 0.231 E-score. As to ATTTACAG, the binding signal worked out at 0.24 E-score. In the case of ATTTTGCC it was 0.0261 E-score. For the sequence CATACATG, the binding signal was determined as 0.143 E-score. Regarding TCAAGTAA, the binding signal was found to be 0.154 E-score.

Regarding AGCTATCA, the binding signal was 0.336 E-score. In the case of CCACTGCC, the binding signal worked out at -0.199 E-score. In the case of ATGAGGGC it was -0.183 E-score; in that of GTGTACAA, 0.167 E-score; in that of CTAGAAAC, 0.3 E-score.

In the case of CAGTTATA, the binding signal stood at 0.288 E-score.

Take AACTACGG: the binding signal is 0.204 E-score. In the case of GAATACTA it was 0.295 E-score; in that of ATACAAAC, 0.354 E-score; in that of ATTGGTAC, 0.289 E-score. As for AAACCTAA, the figure is 0.124 E-score. In the case of CTACAGGA it was -0.04 E-score; in that of CACTCAAC, -0.00301 E-score.

With ATAATTCC, the binding signal is 0.213 E-score. On to GTTAACTA, for which the binding signal is 0.359 E-score. In the case of CAATATTA it was 0.254 E-score; in that of CGACTACG, -0.0988 E-score; in that of AAGTAACA, 0.207 E-score.

With CCATATTA, the binding signal is 0.165 E-score. As for GATATTTA, the binding signal amounted to 0.351 E-score. In the case of CTTTAAAG it was 0.0411 E-score; in that of AACTAGTA, 0.471 E-score; in that of ATAGATTA, 0.301 E-score. In the case of AAGTAACT it was 0.225 E-score; in that of GTGGTAGA, 0.435 E-score.

Take ACCGAGCA: the binding signal was found to be -0.0882 E-score. As for GTTAACGA, the binding signal is 0.241 E-score. Turning to CTTAAAAG, the binding signal stood at -0.119 E-score. With GACTATCA, the binding signal is -0.0777 E-score. With CATTAGCA, the binding signal was determined as -0.0362 E-score. With AAATAGCA, the binding signal was determined as 0.0964 E-score. Take ACTATAAT: the binding signal is 0.411 E-score. Regarding CAAGTTAA, the binding signal came to 0.0371 E-score. As to ATAGATTC, the binding signal is 0.374 E-score.

Turning to CCATGTAG, the binding signal is 0.271 E-score. With CTTTACGA, the binding signal is 0.0116 E-score. As for ACTGGCGG, the figure is -0.0567 E-score. Take ACTATTAC: the binding signal came to 0.407 E-score.

For AGCGCTAT, the binding signal is -0.0624 E-score. ACGTCATA: the binding signal was determined as 0.128 E-score.

These data come from article PMC6212790, “How bacterial xenogeneic silencer rok distinguishes foreign from self DNA in its resident genome”.
